In ChEMBL document CHEMBL2218924, “A broad activity screen in support of a chemogenomic map for kinase signalling research and drug discovery” (Biochem J, 2013):

Tests used:
[1] = biological target: T1, Phosphorylase b kinase gamma catalytic chain, liver/testis isoform (Homo sapiens) (UniProt P15735); conditions: at 1 µM
T1 sequence (whole entry): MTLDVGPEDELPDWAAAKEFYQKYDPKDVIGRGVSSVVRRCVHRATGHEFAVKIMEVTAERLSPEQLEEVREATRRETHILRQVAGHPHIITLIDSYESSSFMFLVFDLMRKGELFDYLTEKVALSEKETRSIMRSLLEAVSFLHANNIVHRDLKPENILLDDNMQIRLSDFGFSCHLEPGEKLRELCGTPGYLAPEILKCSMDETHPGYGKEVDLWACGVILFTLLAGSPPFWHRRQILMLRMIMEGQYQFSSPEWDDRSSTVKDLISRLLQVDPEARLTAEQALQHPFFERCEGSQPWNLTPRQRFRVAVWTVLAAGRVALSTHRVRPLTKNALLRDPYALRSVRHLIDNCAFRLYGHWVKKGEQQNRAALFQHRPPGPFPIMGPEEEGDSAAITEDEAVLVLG

[2] = biological target: T1, Phosphorylase b kinase gamma catalytic chain, liver/testis isoform (Homo sapiens); conditions: at 10 µM
[3] = biological target: Serine/threonine-protein kinase pim-1 (Homo sapiens) (UniProt P11309); conditions: at 1 µM
Serine/threonine-protein kinase pim-1 (Homo sapiens), sequence (P11309 whole entry, looked up): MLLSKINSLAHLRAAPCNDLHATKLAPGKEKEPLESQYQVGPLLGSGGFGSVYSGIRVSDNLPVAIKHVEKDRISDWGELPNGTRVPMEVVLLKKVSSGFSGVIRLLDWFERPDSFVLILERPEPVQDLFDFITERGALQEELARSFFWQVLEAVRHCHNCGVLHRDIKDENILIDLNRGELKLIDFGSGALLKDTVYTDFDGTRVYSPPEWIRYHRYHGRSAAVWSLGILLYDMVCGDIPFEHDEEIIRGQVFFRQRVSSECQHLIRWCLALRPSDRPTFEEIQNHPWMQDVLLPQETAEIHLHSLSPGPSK

[4] = biological target: Serine/threonine-protein kinase pim-1 (Homo sapiens) (UniProt P11309); conditions: at 10 µM
[5] = biological target: Serine/threonine-protein kinase pim-2 (Homo sapiens) (UniProt Q9P1W9); conditions: at 1 µM
Serine/threonine-protein kinase pim-2 (Homo sapiens), sequence (Q9P1W9 whole entry, looked up): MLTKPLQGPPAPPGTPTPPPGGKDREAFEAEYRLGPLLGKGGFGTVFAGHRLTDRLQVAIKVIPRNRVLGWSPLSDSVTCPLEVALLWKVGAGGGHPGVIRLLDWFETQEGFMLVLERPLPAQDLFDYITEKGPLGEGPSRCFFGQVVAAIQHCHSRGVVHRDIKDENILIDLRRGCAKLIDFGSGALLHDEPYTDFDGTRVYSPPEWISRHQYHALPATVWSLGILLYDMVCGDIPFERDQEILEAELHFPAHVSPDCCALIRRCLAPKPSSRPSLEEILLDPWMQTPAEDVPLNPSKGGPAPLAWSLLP

[6] = biological target: Serine/threonine-protein kinase pim-2 (Homo sapiens) (UniProt Q9P1W9); conditions: at 10 µM
[7] = biological target: Serine/threonine-protein kinase pim-3 (Homo sapiens) (UniProt Q86V86); conditions: at 1 µM
[8] = biological target: Serine/threonine-protein kinase pim-3 (Homo sapiens) (UniProt Q86V86); conditions: at 10 µM
[9] = biological target: Serine/threonine-protein kinase PLK1 (Homo sapiens) (UniProt P53350); conditions: at 1 µM
Serine/threonine-protein kinase PLK1 (Homo sapiens), sequence (P53350 whole entry): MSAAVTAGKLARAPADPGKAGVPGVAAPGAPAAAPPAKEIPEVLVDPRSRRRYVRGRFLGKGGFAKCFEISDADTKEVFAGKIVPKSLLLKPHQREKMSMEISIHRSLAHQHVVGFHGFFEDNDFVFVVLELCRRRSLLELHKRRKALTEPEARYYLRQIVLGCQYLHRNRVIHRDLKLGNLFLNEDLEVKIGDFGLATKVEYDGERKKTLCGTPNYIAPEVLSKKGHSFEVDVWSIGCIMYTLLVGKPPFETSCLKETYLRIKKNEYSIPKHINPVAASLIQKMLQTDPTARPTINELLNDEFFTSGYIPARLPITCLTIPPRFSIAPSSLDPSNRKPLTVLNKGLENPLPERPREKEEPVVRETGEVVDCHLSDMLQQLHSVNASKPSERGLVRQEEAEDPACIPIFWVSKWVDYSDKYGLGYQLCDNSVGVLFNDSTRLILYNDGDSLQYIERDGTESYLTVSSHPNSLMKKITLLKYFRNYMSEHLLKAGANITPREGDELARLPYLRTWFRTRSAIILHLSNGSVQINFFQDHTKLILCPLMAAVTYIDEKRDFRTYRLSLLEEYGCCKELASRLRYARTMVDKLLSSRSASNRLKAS

[10] = biological target: Serine/threonine-protein kinase PLK1 (Homo sapiens) (UniProt P53350); conditions: at 10 µM

Row | SMILES | residual activity [1] | residual activity [2] | residual activity [3] | residual activity [4] | residual activity [5] | residual activity [6] | residual activity [7] | residual activity [8] | residual activity [9] | residual activity [10]
1 | COc1cccc(-c2cc(=O)c3ccccc3o2)c1N | 113% | 117% | 82% | 58% | 126% | 102% | 89% | 91% | 81% | 102%
2 | CCOc1cc2ncnc(Nc3cccc(Br)c3)c2cc1OCC | 92% | 108% | 65% | 57% | 92% | 79% | 96% | 94% | 80% | 81%
3 | O=[N+]([O-])c1ccc(-c2nc(-c3ccc(F)cc3)c(-c3ccncc3)[nH]2)cc1 | 98% | 91% | 99% | 85% | 127% | 139% | 86% | 95% | 88% | 80%
4 | NC(=O)c1ccc2[nH]c(-c3ccc(Oc4ccc(Cl)cc4)cc3)nc2c1 | 89% | 80% | 121% | 116% | 108% | 119% | 83% | 83% | 75% | 69%
5 | COc1ccc(CNc2nc(N(CCO)CCO)nc3c2ncn3C(C)C)cc1 | 122% | 88% | 87% | 69% | 134% | 130% | 87% | 88% | 69% | 58%
6 | Oc1c2ccccc2c2c3c(cccc13)N=N2 | 77% | 15% | 68% | 18% | 58% | 21% | 75% | 59% | 69% | 64%
7 | Cc1nc2cc3nc(-c4cccs4)cnc3cc2n1C | 94% | 111% | 100% | 101% | 90% | 121% | 101% | 102% | 118% | 85%
8 | COc1cc2ncnc(N3CCN(C(=O)Nc4ccc(Oc5ccccc5)cc4)CC3)c2cc1OC | 103% | 122% | 111% | 122% | 92% | 149% | 91% | 93% | 63% | 61%
9 | O=C1c2ccccc2-[n+]2ccc3c([nH]c4ccccc43)c21 | 108% | 99% | 110% | 91% | 144% | 130% | 81% | 74% | 75% | 74%
10 | Nc1n[nH]c2nnc(-c3c(-c4ccccc4)nn4ccccc34)cc12 | 104% | 98% | 98% | 85% | 123% | 74% | 88% | 83% | 78% | 92%
11 | COc1cc2ncnc(Nc3ccc(O)c(Br)c3)c2cc1OC | 97% | 94% | 66% | 29% | 78% | 66% | 87% | 70% | 64% | 54%
12 | CC[n+]1c(/C=C/N(C)c2ccccc2)n(-c2ccccc2)c2ccc(-c3nc4ccccc4s3)cc21 | 93% | 63% | 94% | 85% | 101% | 136% | 105% | 107% | 123% | 90%
13 | COc1cc2ncnc(Nc3ccc(Oc4ccccc4)cc3)c2cc1OC | 95% | 123% | 81% | 132% | 135% | 142% | 95% | 93% | 74% | 72%
14 | O=Nc1c(-c2c(O)[nH]c3ccccc23)[nH]c2ccccc12 | 25% | 12% | 76% | 47% | 68% | 38% | 94% | 90% | 83% | 103%
15 | Nc1ccc2ncnc(NCCc3ccc(Oc4ccccc4)cc3)c2c1 | 88% | 75% | 100% | 93% | 93% | 136% | 90% | 89% | 90% | 85%
16 | O=C1NC(=O)/C(=C/c2ccc3c(c2)OC(F)(F)O3)S1 | 85% | 94% | 37% | 5% | 58% | 10% | 88% | 41% | 101% | 61%

Row | SMILES | residual activity [1] | residual activity [2] | residual activity [3] | residual activity [4] | residual activity [5] | residual activity [6] | residual activity [7] | residual activity [8] | residual activity [9] | residual activity [10]
17 | Oc1n[nH]c2nnc(-c3c(-c4ccccc4)nn4ccccc34)cc12 | 116% | 111% | 84% | 89% | 123% | 84% | 85% | 84% | 75% | 83%
18 | CN(C)c1ccc(/C=C2\C(=O)Nc3ccccc32)cc1 | 98% | 85% | 77% | 93% | 92% | 112% | 106% | 91% | 88% | 76%
19 | O=C(Nc1cccc(Nc2nccc(Nc3cccc(C(F)(F)F)c3)n2)c1)C1CC1 | 94% | 80% | 66% | 64% | 110% | 119% | 104% | 104% | 78% | 74%
20 | N#Cc1cnc2cnc(NCc3cccnc3)cc2c1Nc1ccc(F)c(Cl)c1 | 3% | 2% | 27% | 18% | 84% | 63% | 97% | 94% |  | 
21 | CC(C)n1cnc2c(NCc3ccccc3)nc(NCCCO)nc21 | 96% | 75% | 107% | 75% | 134% | 87% | 93% | 96% | 89% | 52%
22 | CCC(=O)Nc1ccc2ncnc(Nc3cccc(Br)c3)c2c1 | 90% | 108% | 80% | 86% | 104% | 94% | 92% | 85% | 93% | 71%
23 | O=C(O)c1ccc2c3c1cccc3c(=O)n1c3ccccc3nc21 | 95% | 72% | 58% | 23% | 14% | 0% | 15% | 1% | 92% | 94%
24 | Cn1nc2c3c(cccc31)C(=O)c1ccccc1-2 | 102% | 84% | 71% | 45% | 91% | 44% | 80% | 66% | 81% | 77%
25 | CO[C@H]1[C@@H](OC)C[C@H](C)[C@@H](OC)C2=CC(=O)C=C(NC(=O)/C(C)=C/C=C/[C@H](OC)[C@@H](OC(N)=O)/C(C)=C/[C@@H]1C)C2=O | 97% | 100% | 85% | 93% | 99% | 129% | 98% | 96% | 86% | 70%
26 | O=C1NC(=O)c2cc(Nc3ccc(F)cc3)c(Nc3ccc(F)cc3)cc21 | 93% | 86% | 49% | 11% | 91% | 31% | 94% | 93% | 95% | 69%
27 | Nc1cccc(-c2cc3c(Oc4cccc(O)c4)ncnc3[nH]2)c1 | 120% | 91% | 75% | 34% | 118% | 84% | 86% | 91% | 78% | 83%
28 | O=C1Nc2ccccc2/C1=C1/Nc2ccccc2/C1=N\OCCC(O)CO (stereo not drawn) | 21% | 5% | 58% | 11% | 98% | 44% | 75% | 64% | 72% | 75%
29 | C[C@@H](N)[C@H]1CC[C@H](C(=O)Nc2ccncc2)CC1 | 101% | 93% | 126% | 115% | 118% | 121% | 98% | 99% | 107% | 105%
30 | O=C1NC(=O)c2c1c1c3ccccc3[nH]c1c1[nH]c3cc(Br)ccc3c21 | 114% | 71% | 28% | 13% | 27% | 6% | 29% | 14% | 90% | 90%
31 | Cn1cnc2cc3c(Nc4cccc(Br)c4)ncnc3cc21 | 95% | 98% | 75% | 63% | 84% | 97% | 92% | 88% | 105% | 82%
32 | CO[C@H]1C[C@@H]2CC[C@@H](C)[C@@](O)(O2)C(=O)C(=O)N2CCCC[C@H]2C(=O)O[C@H]([C@H](C)C[C@@H]2CC[C@@H](O)[C@H](OC)C2)CC(=O)[C@H](C)/C=C(\C)[C@@H](O)[C@@H](OC)C(=O)[C@H](C)C[C@H](C)/C=C/C=C/C=C/1C | 94% | 116% | 105% | 141% | 110% | 142% | 97% | 93% | 75% | 66%
